In the supplement of paper PMC11732987, “Enantioselective OTUD7B fragment discovery through chemoproteomics screening and high-throughput optimisation” (Communications Chemistry, 2025):

Tests used:
Experiment in all cases: log2 ratio of Biotin-Ahx-Ub-VS probe labelling (fragment/DMSO); higher = less target engagement (more negative = stronger competition), active = hit call of the paper (q ≤ 0.05, log2 ratio ≤ -1)
Conditions in all cases: compound concentration: 200 uM; treatment time: 3 h
[1] = molecular target: USP34 (UniProt Q70CQ2)
Outline: (§1)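 HEK293T lysate in Tris/CHAPS/IGEPAL buffer with protease inhibitors (495 µg per sample) was given fragment at 200 µM or vehicle for 3 h, in triplicate. It then received Biotin-Ahx-Ub-VS at 0.5 µM final for 1 h. Labelled DUBs were NeutrAvidin-enriched, digested with LysC and trypsin, and run by diaPASEF LC-MS/MS. Values are average log2 fragment/vehicle ratios by unpaired t-test on global-median-normalised Spectronaut quantities of proteins with ≥2 unique peptides.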

[2] = molecular target: T1, USP36 (UniProt Q9P275)
T1 sequence (whole entry): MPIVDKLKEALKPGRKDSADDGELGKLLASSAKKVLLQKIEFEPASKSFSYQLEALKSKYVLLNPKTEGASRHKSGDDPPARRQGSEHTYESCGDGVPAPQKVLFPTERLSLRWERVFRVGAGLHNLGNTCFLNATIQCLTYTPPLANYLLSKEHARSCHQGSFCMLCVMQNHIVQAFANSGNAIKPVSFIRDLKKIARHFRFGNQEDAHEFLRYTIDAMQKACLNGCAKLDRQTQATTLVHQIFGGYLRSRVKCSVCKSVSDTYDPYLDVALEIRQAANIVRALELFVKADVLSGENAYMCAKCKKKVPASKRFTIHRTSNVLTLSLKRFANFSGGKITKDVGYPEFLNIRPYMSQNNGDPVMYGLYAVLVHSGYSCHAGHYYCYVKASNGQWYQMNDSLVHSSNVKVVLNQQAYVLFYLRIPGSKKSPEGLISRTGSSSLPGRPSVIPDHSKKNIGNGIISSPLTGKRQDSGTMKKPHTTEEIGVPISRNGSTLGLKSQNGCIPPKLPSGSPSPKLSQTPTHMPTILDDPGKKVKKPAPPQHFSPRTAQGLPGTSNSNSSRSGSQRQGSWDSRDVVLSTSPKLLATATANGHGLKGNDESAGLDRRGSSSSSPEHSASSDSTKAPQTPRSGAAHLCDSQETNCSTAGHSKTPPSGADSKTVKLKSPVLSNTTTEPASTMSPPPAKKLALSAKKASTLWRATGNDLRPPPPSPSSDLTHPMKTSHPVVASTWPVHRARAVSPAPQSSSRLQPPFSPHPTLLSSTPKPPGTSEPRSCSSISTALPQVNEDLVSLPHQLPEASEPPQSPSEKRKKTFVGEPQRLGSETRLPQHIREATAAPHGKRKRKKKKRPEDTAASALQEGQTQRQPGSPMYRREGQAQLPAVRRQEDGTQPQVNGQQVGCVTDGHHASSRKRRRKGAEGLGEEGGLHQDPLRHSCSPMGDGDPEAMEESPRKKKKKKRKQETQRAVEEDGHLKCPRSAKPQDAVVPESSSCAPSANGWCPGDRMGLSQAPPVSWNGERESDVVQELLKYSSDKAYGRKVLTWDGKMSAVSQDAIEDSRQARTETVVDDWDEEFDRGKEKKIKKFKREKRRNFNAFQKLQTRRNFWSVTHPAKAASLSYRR
Outline: as §1

[3] = molecular target: T2, USP38 (UniProt Q8NB14)
T2 sequence (whole entry): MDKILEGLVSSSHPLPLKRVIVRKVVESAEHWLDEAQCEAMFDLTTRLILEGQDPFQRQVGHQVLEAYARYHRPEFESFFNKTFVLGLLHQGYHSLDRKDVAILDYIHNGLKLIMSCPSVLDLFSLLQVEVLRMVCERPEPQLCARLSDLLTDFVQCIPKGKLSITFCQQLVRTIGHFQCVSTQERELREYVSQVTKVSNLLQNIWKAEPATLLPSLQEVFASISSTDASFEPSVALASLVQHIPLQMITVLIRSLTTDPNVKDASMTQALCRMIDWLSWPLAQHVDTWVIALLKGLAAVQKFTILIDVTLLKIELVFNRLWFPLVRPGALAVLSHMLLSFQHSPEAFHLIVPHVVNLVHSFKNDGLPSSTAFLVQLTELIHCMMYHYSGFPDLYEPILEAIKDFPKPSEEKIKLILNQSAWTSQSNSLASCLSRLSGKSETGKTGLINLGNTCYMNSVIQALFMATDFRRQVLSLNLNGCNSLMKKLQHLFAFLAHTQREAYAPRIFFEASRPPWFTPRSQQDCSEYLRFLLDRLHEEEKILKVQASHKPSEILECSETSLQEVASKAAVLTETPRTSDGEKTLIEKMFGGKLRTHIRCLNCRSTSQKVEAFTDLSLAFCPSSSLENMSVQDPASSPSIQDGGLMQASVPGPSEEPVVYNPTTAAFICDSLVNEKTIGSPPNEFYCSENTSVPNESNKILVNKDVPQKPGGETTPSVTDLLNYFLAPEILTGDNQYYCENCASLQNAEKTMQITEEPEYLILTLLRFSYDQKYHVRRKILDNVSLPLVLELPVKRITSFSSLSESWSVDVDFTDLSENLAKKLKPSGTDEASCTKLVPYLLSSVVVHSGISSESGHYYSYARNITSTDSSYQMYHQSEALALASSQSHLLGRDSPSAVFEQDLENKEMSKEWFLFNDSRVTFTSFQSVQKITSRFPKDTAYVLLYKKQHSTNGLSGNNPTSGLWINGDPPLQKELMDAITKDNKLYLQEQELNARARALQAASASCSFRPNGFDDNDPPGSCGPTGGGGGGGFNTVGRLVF
Outline: as §1

[4] = molecular target: T3, USP39 (UniProt Q53GS9)
T3 sequence (whole entry): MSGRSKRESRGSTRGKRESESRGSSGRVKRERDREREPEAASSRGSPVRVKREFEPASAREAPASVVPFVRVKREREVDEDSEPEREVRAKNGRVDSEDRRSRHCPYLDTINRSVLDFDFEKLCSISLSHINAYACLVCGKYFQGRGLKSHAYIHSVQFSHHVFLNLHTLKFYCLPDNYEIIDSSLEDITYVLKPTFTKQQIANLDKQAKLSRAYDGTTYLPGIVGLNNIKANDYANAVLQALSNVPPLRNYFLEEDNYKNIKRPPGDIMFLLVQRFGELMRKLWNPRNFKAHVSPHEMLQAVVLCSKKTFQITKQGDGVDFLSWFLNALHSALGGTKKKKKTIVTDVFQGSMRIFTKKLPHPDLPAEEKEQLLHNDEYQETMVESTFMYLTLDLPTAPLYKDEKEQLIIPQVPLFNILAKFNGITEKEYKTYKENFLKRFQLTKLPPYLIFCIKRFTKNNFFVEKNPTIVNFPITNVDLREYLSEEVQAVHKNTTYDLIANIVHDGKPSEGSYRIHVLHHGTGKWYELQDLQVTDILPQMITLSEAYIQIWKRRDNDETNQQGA
Outline: as §1

[5] = molecular target: T4, USP4 (UniProt Q13107)
T4 sequence (whole entry): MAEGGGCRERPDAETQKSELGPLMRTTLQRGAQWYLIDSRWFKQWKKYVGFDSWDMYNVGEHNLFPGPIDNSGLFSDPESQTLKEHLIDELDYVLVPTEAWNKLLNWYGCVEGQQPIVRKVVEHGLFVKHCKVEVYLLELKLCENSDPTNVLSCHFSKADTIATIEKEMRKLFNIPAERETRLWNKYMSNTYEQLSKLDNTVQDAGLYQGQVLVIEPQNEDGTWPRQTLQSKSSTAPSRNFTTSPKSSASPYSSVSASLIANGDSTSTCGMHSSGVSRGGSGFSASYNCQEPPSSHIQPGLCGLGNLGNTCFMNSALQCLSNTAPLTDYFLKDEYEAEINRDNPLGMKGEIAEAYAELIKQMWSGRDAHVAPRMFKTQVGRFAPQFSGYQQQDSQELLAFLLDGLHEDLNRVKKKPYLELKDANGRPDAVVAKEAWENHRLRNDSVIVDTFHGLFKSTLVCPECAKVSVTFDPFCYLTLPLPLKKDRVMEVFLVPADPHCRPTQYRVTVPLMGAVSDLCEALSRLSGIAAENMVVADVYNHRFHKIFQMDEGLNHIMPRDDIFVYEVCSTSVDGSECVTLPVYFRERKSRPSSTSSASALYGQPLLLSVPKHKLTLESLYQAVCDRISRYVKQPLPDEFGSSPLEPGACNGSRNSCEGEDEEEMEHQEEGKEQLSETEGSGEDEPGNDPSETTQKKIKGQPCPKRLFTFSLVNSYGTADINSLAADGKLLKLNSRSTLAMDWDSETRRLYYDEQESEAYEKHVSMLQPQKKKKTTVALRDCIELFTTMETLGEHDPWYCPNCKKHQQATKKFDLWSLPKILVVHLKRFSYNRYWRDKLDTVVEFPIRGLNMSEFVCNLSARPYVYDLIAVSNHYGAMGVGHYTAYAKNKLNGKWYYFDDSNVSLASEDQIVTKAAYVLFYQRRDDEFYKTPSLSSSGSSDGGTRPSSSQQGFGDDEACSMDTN
Outline: as §1

Measured: log2 ratio of Biotin-Ahx-Ub-VS probe labelling

USP34, sequence (Q70CQ2 whole entry, the tested form may be a part): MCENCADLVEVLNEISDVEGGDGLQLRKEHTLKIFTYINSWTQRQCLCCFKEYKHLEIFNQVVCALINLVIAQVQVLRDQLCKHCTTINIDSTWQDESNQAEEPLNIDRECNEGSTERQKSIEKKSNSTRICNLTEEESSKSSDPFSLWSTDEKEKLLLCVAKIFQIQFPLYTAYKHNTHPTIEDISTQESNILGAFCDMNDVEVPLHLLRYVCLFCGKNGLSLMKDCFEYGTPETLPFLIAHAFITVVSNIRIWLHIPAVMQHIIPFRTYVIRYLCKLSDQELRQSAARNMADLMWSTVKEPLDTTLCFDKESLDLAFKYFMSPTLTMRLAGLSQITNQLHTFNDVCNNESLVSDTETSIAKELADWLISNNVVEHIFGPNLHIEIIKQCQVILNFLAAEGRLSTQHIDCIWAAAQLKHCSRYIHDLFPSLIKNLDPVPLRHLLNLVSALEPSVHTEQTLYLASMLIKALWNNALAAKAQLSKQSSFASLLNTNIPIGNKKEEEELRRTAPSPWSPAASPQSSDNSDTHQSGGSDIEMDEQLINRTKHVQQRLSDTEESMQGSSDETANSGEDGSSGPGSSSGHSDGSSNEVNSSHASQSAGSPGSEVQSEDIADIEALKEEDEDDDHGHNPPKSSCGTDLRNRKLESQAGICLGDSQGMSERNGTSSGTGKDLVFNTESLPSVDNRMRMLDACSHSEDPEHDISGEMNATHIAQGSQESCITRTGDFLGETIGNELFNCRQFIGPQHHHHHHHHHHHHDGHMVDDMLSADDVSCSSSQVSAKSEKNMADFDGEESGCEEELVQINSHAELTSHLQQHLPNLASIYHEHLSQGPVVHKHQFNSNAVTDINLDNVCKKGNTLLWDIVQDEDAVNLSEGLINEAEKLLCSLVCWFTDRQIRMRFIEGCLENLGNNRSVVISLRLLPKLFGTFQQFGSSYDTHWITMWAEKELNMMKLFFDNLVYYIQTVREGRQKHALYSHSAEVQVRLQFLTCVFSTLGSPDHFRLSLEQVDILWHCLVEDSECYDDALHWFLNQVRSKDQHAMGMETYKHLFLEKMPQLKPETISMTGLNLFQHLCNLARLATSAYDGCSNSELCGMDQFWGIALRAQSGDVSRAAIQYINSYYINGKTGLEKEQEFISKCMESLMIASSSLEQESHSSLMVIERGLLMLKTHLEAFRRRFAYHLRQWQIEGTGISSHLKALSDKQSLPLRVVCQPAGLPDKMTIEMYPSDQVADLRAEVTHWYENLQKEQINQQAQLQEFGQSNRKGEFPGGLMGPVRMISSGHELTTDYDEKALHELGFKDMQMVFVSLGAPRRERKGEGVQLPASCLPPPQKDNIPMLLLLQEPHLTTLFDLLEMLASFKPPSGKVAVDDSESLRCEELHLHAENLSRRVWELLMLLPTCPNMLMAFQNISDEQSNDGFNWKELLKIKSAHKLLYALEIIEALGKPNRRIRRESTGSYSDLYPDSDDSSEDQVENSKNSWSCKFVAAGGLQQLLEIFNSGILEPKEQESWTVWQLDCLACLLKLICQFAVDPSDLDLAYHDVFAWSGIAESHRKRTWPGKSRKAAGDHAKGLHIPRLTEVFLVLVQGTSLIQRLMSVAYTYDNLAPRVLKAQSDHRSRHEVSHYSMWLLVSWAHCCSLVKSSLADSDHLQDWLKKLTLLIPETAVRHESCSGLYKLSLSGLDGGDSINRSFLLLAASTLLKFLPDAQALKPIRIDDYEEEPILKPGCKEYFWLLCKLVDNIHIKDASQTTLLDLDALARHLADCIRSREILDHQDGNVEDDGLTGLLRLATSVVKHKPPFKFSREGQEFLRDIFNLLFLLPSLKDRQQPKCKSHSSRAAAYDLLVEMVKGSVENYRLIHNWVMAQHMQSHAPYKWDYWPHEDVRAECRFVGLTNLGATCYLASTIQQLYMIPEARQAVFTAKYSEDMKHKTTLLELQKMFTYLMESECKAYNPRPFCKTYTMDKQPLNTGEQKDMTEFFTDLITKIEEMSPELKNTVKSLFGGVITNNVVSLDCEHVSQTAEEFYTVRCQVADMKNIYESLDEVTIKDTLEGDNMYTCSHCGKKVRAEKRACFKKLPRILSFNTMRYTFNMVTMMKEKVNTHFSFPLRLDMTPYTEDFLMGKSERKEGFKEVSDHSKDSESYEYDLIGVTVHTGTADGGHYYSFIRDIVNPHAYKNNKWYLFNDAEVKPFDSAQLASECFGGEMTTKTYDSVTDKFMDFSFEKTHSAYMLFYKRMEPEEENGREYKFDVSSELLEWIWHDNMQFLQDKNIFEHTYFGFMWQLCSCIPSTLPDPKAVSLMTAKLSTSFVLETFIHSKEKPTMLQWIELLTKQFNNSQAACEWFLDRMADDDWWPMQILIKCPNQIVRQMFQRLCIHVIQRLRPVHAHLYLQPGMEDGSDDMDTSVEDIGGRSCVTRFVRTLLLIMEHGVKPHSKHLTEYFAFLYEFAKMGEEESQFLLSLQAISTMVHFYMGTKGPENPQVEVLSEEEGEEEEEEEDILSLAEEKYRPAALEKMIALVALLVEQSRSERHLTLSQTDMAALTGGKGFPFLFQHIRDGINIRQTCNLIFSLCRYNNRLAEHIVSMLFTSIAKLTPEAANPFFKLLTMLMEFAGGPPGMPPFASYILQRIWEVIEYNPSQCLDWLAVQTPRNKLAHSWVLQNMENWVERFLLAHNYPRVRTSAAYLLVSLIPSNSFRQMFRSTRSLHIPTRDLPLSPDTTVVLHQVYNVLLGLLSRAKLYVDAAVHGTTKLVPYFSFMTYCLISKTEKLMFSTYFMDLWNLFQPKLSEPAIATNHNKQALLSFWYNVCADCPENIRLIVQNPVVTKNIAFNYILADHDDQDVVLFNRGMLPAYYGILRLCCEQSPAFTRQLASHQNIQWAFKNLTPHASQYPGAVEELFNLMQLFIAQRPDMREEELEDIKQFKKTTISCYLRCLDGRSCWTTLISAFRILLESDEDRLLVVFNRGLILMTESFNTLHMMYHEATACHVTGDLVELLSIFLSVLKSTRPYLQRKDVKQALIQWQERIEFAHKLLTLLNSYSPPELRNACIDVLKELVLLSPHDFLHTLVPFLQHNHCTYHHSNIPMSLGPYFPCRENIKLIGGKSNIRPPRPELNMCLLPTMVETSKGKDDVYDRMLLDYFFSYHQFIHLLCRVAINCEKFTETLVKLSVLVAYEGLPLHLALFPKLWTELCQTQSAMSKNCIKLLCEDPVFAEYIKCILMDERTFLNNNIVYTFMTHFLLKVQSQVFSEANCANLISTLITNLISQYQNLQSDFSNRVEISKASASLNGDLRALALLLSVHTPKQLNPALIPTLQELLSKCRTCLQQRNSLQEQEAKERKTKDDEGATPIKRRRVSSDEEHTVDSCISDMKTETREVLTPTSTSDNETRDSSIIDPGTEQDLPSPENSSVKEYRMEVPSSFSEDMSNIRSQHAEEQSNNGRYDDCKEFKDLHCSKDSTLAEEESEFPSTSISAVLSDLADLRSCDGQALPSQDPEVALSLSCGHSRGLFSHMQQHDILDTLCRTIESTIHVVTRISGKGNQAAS

Cl.Cn1ncc2c1CCCC2NC(=O)CCl (stereo not given)
inactive: [1] -0.0828 | [2] -0.298 | [3] -0.175 | [4] -0.0961 | [5] 0.00214
